# This is one part of a sample in which hits are shown more often than they occur.
# CHX counter – affects cycloheximide protein synthesis inhibition readout, counter-screen; max response, %; cell reporter, cycloheximide protein synthesis inhibition counterscreen; 300,000 tested, 12% active; in the data active means max response mostly above about 13%, no sharp cut-off; inactive means mostly below about 14%; further: read at 38.3 µM for the half of the compounds with a filed dose
# Vaccinia mCherry – vaccinia inhibition (mCherry reporter); Vaccinia virus mCherry reporter infection, fluorescence; Potency, µM (titrated, usually from 36.5 µM), most hits filed as inhibitors; 310,000 tested, 0.63% active; AID 720579; calls by dose curve; tested in A549 cells; further: nearly all actives have a fitted effect of over 35% in size
# Shiga inhibitor – inhibitors of Shiga toxin in Vero cells | 290,000 tested, 9.2% active | inhibition, % at 38.7 µM | AID 2315 | Vero cells, Shiga toxin protein synthesis inhibition reporter; in the data active means inhibition mostly above about 28%, no sharp cut-off; inactive means mostly below about 43%
# Vaccinia Venus – vaccinia inhibition (Venus reporter) | Vaccinia virus Venus reporter expression, fluorescence | Potency, µM (titrated, usually from 36.5 µM), hits mostly inhibitors | 330,000 tested, 0.46% active; calls by dose curve; tested in A549 cells; further: nearly all actives have a fitted effect of over 30% in size
# Lassa entry inh – inhibitors of Lassa virus binding or cell entry; Lassa virus pseudotype entry inhibition, cell reporter; Potency, µM (top dose mostly 37.9 µM), most hits filed as inhibitors; 300,000 tested, 1.2% active; AID 540256; calls by dose curve; tested in HEK293 cells; further: nearly all actives have a fitted effect of over 50% in size
# MARV entry inh – blocks Marburg virus binding to or entry into cells; 300,000 tested, 1.8% active; Potency, µM (highest dose often 37.8 µM), most hits filed as inhibitors; Marburg virus pseudotyped entry inhibition, cell reporter; calls by dose curve; tested in HEK293 cells
# A number is an active result; – = inactive; ? = inconclusive; · = no result shown; ! = a repeat was not active; [ ] = dose if it differs, or a comment.
SMILES,CHX counter,Vaccinia mCherry,Shiga inhibitor,Vaccinia Venus,Lassa entry inh,MARV entry inh
Cc1cc(C(=O)Nc2ccc3c(c2)OCCO3)ccc1[N+](=O)[O-],27,·,·,·,·,·
C=CCn1c(-c2ccc(C)cc2)nc2ccccc21,–,·,–,·,–,–
Cc1ccc2nc(Cl)c3cc(C(=O)N4CCCC(C)C4)sc3c2c1 (stereo not drawn),·,–,·,–,–,–
CC(C)CCn1c(N)c(S(=O)(=O)c2cccs2)c2nc3ccccc3nc21,–,?,–,?,–,14.6µM
CCN1C(=C2C(=O)c3ccccc3C2=O)C=Cc2ccccc21,25,·,39,·,–,–
Cc1ccc(-n2nnc(-c3cnc4ccccc4c3)n2)cc1,57.4,–,–,–,·,·
CCN(CC)CCN(C(=O)/C=C/c1cccs1)c1nc2ccc(C)cc2s1,–,·,–,·,·,·
CCn1cc(S(=O)(=O)CC(=O)Nc2ccc(OC)cc2)c2ccccc21,–,–,–,–,–,–
O=C(CC(=O)c1ccccc1)Nc1cc([N+](=O)[O-])ccc1Cl,16,–,–,–,–,–
COc1cccc(C#Cc2ccc3c(c2)O[C@H](CN(C)C)[C@@H](C)CN([C@@H](C)CO)S3(=O)=O)c1,·,–,·,–,·,·
Cn1c(=O)c2c(ncn2CC(=O)Nc2nc3ccc(F)cc3s2)n(C)c1=O,13,–,–,–,–,–
S=c1[nH]nc(-c2cccs2)n1/N=C/c1cn(-c2ccccc2)nc1-c1cccs1,–,–,–,–,?,?
Cc1c(Cl)cccc1NC(=O)COCc1cc(-c2ccc3c(c2)OCO3)on1,·,–,·,–,–,·
Cc1[nH]n(-c2ccccc2)c(=O)c1C=Nc1ccc2[nH]c(=O)[nH]c2c1,–,–,–,–,–,–
O=C(CSCC(=O)Nc1ccccc1)N/N=C/c1c(O)ccc2ccccc12,–,·,–,·,25.9µM,?
COc1ccc(-c2nsc(NC(=O)c3cccc(OC)c3)n2)cc1,·,–,·,–,–,–
C#C[C@]1(O)CC[C@H]2[C@@H]3CCC4=Cc5oncc5C[C@]4(C)[C@H]3CC[C@@]21C,·,–,·,–,·,·
O=C(Cn1cncn1)N1CCOc2ccc(CN3CCN(c4ccccc4)CC3)cc2C1,·,–,·,–,·,·
Cc1ccc(N(Cc2cc3ccc(C)cc3[nH]c2=O)C(=O)c2ccco2)cc1,–,–[7.34 µM],–,–[7.34 µM],·,·
Cc1ccc(C(=O)Nc2cccc(-c3nc(CNC(=O)[C@@H]4C[C@@H](C)NC(=S)N4)c(C)o3)c2)s1,·,–,·,–,·,·
COc1ccc(N(CC(=O)Nc2ccc(C(N)=O)cc2)S(=O)(=O)c2ccc(C)c([N+](=O)[O-])c2)cc1,–,–,–,–,–,?
NC(=O)c1cc(-c2ccccc2)sc1NC(=O)CN1CCCCC1,11,–,–,?,?,6.3µM
C/C(=N\OC(=O)NC(C)C)c1sc(-c2ccc(Cl)cc2)nc1C,34,·,112,–,?,?
CN(C)c1ccc(CNc2nc3ccccc3s2)cc1,34,·,68,·,·,·
Cc1nc2c(C)cccc2cc1C(=O)N/N=C/c1ccc(N(C)C)cc1,–,–,–,–,?,?
SMILES,CHX counter,Vaccinia mCherry,Shiga inhibitor,Vaccinia Venus,Lassa entry inh,MARV entry inh
Cc1ccccc1NC(=O)C(C)SCc1ccccc1 (stereo not drawn),–,–,–,–,?,–
Cc1ccccc1S(=O)(=O)NC(=NCc1ccc(F)cc1)c1ccccc1,·,–,·,–,–,–
CCN(C(=O)c1cc2cc3ccc(OC)cc3nc2o1)c1cccc(C)c1,·,–,·,–,?,–
FC(F)(F)c1cnc(N/N=C/c2ccncc2)c(Cl)c1,–,–,–,–,–,–
CCOC(=O)c1cc(OC(=O)c2ccc(OC)c(OC)c2)n(-c2ccccc2)n1,·,–,·,–,–,–
O=C(Nc1ccc(Cl)c(Cl)c1)Nc1ccccn1,46.0,·,65.7,·,·,·
Cc1ccc(NC2Sc3ccccc3NC2=O)cc1 (stereo not drawn),22,–,41,–,–,?
C/C(=N\NC(=O)C(=O)Nc1cc(Cl)ccc1Cl)c1ccncc1,–,–,–,–,–,–
CC1(C)N=C(N)N=C(N)N1c1ccccc1,–,·,–,?,?,?
COc1ccccc1N(CC(O)Cn1c2ccccc2c2ccccc21)S(=O)(=O)c1ccccc1 (stereo not drawn),–,–,–,–,25.9µM,?
CC(=O)c1ccc(OCc2cc(C(=O)N3CCN(c4ccccc4)CC3C)no2)cc1 (stereo not drawn),48,·,53,·,·,·
O=C(Nc1ncccc1Cl)c1ccc2c(c1)OCCO2,32,–,84,–,–,?
O=C(c1cccc(-c2nnc(-c3ccccc3)o2)c1)N1CCCCC1,51.3,·,65.8,–,–,–
O=C(COc1ccc2c(c1)OCO2)Nc1nncs1,18,–,–,–,–,–
COc1ccc(N2Cc3ccccc3C2=O)cc1,35,–,·,–,?,?
COc1ccc(N2C(=O)/C(=C/c3cccs3)NC2=S)cc1,–,–,22.0,–,–,?
COC(=O)c1ccc(OCC(O)Cn2nnc3ccccc32)cc1 (stereo not drawn),–,–,–,–,–,–
C#C[C@]1(O)CC[C@H]2[C@H]3CCC4=Cc5oncc5C[C@]4(C)[C@@H]3CC[C@]21C,·,·,·,·,·,21µM
COc1ccc(NS(=O)(=O)c2ccc(-c3cnc(C4CC4)o3)cc2)cc1Cl,·,–,·,–,?,·
CCOC(=O)Cc1csc(N/N=C/c2ccc(Cl)cc2)n1,31,–,53,–,–,?
O=C(Nc1nc2ccc(Br)cc2s1)c1ccco1,29.9,–,·,–,?,?
CC1CN(C(=O)c2cccc(C(=O)N3CC(C)OC(C)C3)c2)CC(C)O1 (stereo not drawn),–,·,–,–,–,–
Cc1ccc(N=c2ssnc2Cl)cc1,26,·,–,·,?,–
COc1ccc(C(=O)NC(=S)N2CCCC2)cc1,–,–,–,–,?,–
CC1(C(=O)Nc2nccs2)CCN1C(=O)CC(c1ccccc1)c1ccccc1 (stereo not drawn),·,–,·,–,·,·
SMILES,CHX counter,Vaccinia mCherry,Shiga inhibitor,Vaccinia Venus,Lassa entry inh,MARV entry inh
COc1ccc(S(=O)(=O)N2CCOC2CNC(=O)C(=O)NCC(C)C)cc1 (stereo not drawn),–,–,–,–,–,–
COCCNC(=O)C1CCN(C(=O)c2cc3sccc3n2Cc2ccc(Cl)cc2)CC1,·,–,·,–,·,7.94µM
N#CC(c1ccc(N)cc1)C(CC(=O)c1ccccc1)c1ccccc1 (stereo not drawn),·,–,·,–,·,·
CCOC(=O)C1CCN(C(C(=O)Nc2ccc3c(c2)OCCO3)c2ccccc2)CC1 (stereo not drawn),–,–,–,–,?,–
Cc1ccc(-c2nc(CCNC(=O)C(=O)Nc3ccc(C)c(Cl)c3)cs2)cc1,·,–,·,–,–,·
CCCC1(CCC)C(=O)NC(=NCc2ccccc2)NC1=O,–,?,–,16µM,–,?
Cc1ccc(NC(=O)c2ccc3oc(=O)c(S(=O)(=O)c4ccccc4)cc3c2)cc1C,·,–,·,–,–,–
COc1cccc(C(=O)NC2CC3CCCC(C2)N3CC(=O)Nc2ccccc2C(F)(F)F)c1 (stereo not drawn),–,?,–,?,?,11.2µM
COCCCNc1ncnc2ccc(C)cc12,15,?,39,?,–,–
COc1c(Cl)cccc1NC(=O)c1c(NC(=O)Cc2ccccc2)sc2c1CCCC2,–,·,–,·,·,·
